Laboratory results as given in the supplement of paper PMC10849652.
About 8,800 targets were measured; listed, in parts, are those with a hit and a random draw of the rest. About 0.5% of all pairs of compound and target were hits.

Assays:
Test in all cases: log2 fold change, soluble protein after heating vs DMSO (PISA); higher = thermal stabilisation; K562 lysate, 10 uM; active = over 0.2 and 3.5 SD of the protein, either way, in both replicates (recomputed)
[1] = compound: C1=CC=C(C=C1)[C@H](COC2=CC3=C(C=C2)NC(=O)N3)NC(=O)C4=CC=CN(C4=O)CC5=CC(=C(C=C5)F)F
Procedure, shortened: (§1)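 The values are log-two fold changes in thermal stability compared with solvent controls and come from duplicates. They were obtained by TMTpro 16plex LC-MS/MS, with channel sums equalised, on the supernatant after 21,000xg for 90 min. That supernatant came from crude K562 extract at 1 mg/mL protein treated with 10 μM compound for 30 min, heated for 3 min across 48°C-58°C, pooled and brought to 0.5% NP-40 at 4°C.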

[2] = compound: CC1=C(SC2=C1C(=N[C@H](C3=NN=C(N32)C)CC(=O)N)C4=CC=C(C=C4)Cl)C
Procedure, shortened: as §1

[3] = compound: CC1=C2C(=CC=C1)N=C(N(C2=O)C3=CC=CC=C3C)CN4C=NC5=C(N=CN=C54)N
Procedure, shortened: as §1

[4] = compound: Cc1sc2c(c1C)C(c1ccc(Cl)cc1)=N[C@@H](CC(=O)OC(C)(C)C)c1nnc(C)n1-2
Procedure, shortened: as §1

[5] = compound: c1ccc([C@@H]2C[C@H]2NC2CCNCC2)cc1
Procedure, shortened: as §1

Measured: log2 fold change

SYK (UniProt P43405)
inactive: [1] -0.016 | [2] 0.06 | [3] 0.135 | [4] 0.008 | [5] -0.052

SPR (UniProt P35270)
Chain of UniProt P35270 (P35270 whole entry, looked up): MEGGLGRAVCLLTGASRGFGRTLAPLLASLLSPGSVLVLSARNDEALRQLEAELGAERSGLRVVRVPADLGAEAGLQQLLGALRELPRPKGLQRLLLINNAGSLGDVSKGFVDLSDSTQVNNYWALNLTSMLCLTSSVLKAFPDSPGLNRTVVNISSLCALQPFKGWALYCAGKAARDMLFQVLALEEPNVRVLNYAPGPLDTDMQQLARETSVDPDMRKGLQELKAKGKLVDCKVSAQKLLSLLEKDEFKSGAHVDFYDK
inactive: [1] 0.113 | [2] -0.031 | [3] -0.027 | [4] -0.034 | [5] -0.067

SMG7 (UniProt Q92540)
Chain of UniProt Q92540 (Q92540 whole entry, looked up): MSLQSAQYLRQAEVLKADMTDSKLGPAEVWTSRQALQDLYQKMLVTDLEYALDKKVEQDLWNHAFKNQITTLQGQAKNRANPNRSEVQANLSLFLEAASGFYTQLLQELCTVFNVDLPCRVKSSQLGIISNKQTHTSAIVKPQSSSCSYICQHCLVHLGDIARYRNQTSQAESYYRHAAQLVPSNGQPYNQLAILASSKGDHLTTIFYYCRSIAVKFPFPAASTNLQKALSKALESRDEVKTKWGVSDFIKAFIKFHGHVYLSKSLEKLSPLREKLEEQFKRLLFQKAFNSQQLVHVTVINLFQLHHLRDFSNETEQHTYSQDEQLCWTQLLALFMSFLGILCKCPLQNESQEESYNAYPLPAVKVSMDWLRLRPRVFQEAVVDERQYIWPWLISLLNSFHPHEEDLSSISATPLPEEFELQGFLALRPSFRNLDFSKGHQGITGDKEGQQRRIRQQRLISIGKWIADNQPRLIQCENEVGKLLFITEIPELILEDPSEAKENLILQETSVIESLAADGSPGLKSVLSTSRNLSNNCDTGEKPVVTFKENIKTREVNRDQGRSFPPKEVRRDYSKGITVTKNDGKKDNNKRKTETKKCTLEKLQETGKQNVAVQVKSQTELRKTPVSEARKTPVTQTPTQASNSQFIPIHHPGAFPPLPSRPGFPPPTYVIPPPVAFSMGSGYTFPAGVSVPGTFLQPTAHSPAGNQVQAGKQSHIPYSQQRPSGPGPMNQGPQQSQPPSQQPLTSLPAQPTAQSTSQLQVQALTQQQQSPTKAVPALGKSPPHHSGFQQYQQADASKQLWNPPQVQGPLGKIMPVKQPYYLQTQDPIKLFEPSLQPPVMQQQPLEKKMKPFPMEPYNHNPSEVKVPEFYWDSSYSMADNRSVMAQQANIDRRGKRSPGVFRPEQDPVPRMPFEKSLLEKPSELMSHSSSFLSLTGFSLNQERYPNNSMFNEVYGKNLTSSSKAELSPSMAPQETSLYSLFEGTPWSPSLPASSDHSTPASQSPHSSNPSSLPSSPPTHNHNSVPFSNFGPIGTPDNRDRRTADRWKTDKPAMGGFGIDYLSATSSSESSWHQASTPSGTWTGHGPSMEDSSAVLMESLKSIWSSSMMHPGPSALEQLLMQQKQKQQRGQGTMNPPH
inactive: [1] 0.008 | [2] 0.019 | [3] 0.147 | [4] -0.014 | [5] 0.029

STK38 (UniProt Q15208)
Chain of UniProt Q15208 (Q15208 whole entry, looked up): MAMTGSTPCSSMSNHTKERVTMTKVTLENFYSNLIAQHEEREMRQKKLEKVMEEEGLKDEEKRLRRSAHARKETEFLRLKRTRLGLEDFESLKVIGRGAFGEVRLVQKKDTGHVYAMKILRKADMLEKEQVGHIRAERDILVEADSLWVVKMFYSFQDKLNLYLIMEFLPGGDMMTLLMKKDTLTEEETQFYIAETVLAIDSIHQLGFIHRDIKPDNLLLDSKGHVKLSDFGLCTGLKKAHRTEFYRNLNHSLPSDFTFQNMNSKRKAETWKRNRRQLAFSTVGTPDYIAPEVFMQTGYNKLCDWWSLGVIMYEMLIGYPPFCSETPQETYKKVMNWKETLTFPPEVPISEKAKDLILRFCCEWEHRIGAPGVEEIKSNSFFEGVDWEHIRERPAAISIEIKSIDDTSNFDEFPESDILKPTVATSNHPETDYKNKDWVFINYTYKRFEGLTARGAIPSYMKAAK
inactive: [1] -0.089 | [2] -0.02 | [3] -0.014 | [4] -0.012 | [5] -0.066
